Tb hexokinase: Trypanosoma brucei hexokinase 1 inhibitors, primary screen, biochemical, G6PDH-coupled NADH absorbance, MLSCN library. 220,000 tested, 0.11% active. recombinant TbHK1, G6PDH-coupled NADH A340. inhibition, % at 10 µM. hexokinase 1 [Trypanosoma brucei];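 active = inhibition of 50% or more in the single-dose primary screen; inactive = inhibition below 50%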
ROMK primary: ROMK potassium channel modulators, primary screen, cell-based, thallium flux, MLSMR library; AID 1918, 2009; ATP-sensitive inward rectifier potassium channel 1 (Homo sapiens), P48048; Tet-inducible ROMK, thallium flux fluorescence; actives lie on both sides; 130,000 tested, 2% active; B-score at 10 µM;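 active = signal ratio slope over the read window, or its plate-corrected B-score, at least 3 SD from the plate mean, either direction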;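 also: B-score of the F/F0 ratio slope over 7 to 12 s after thallium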
Target sequence (P48048 whole entry, looked up): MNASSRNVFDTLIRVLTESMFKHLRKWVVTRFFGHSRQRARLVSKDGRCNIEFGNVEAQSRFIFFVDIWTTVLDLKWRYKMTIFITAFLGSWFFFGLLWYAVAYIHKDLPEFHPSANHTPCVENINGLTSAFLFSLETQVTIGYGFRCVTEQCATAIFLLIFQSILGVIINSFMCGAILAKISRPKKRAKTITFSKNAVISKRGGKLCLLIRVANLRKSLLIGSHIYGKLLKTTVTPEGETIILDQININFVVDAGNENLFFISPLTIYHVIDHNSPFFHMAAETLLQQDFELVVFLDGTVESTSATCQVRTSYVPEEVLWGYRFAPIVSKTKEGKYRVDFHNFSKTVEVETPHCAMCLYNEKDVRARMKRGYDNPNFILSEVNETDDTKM
HSV augment: enhancers of HSV replication in host cells, fold increase, host cell viability; HSV replication augmentation in cells; maximum fold increase; 220,000 tested, 0.005% active; in the data active = maximum fold increase above about 1.5; inconclusive = no clear call, values can overlap the other calls; tested in PC3 cells
Insulin prom inh: inhibitors of insulin promoter-driven GFP, primary screen, imaging, TRM-6 cells (human fetal islet line), eGFP reporter, cell count; 130,000 tested, 0.9% active; inhibition, % at 2 µM; reporter expression induced with tamoxifen;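 active = inhibition above the mean plus 3 SD, with well images judged a real hit on visual review, cut at about 60% in these data, passing the limit was not always enough; inconclusive = inhibition over the cutoff but images rejected on review; inactive = inhibition not above the cutoff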
Insulin prom up: insulin promoter activators in MIN6 cells, imaging, high-content screening, mouse beta cells; MIN6 insulin promoter-GFP reporter; active compounds read high; 190,000 tested, 0.3% active; z-score at 5 µM;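 active = z-score above 3 at 5 µM with at least 500 cells counted in the well; inconclusive = wells under 500 cells, flagged as cytotoxic or low count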
ROMK retest: ROMK channel modulator hit retest, confirmation, cell-based, thallium flux, duplicate, resupplied hits; shares compounds with ROMK primary; fluorescence ratio; active compounds read low; normalized thallium flux (F/F0 slope) at 10 µM; 3,000 tested, 54% active;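 active = Flux at 10 µM at least 3 SD below or above vehicle control mean in one or both replicates; inconclusive = no clear call, values can overlap the other calls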
Each line names hits and unclear results; the compound was inactive in the other large screens (follow-up assays come after a bar, where shown). Shown is part of a subset that was picked to be rich in hits.

CCc1ccc(C2C(C(=O)O)c3ccccc3C(=O)N2C)cc1 (stereo not given)	none (no result: Insulin prom inh)
COc1cccc(C2C(C(=O)c3ccco3)=C(O)C(=O)N2CCN(C)C)c1OC (stereo not given)	none
CC(C)CCNC(=O)NC(=O)COC(=O)C1=COCCO1	Insulin prom inh 78 (no result: Insulin prom up) | ROMK retest inactive
Fc1ccc(N2CCN(c3ncnc4c3nnn4Cc3ccccc3Cl)CC2)cc1	ROMK primary -2.65 (no result: Insulin prom up) | ROMK retest 0.0662
CCOC(=O)c1c(CN2CCN(C)CC2)n(-c2ccccc2)c2cc(Br)c(O)cc12	none (no result: Insulin prom inh)
Cc1ccc(NNC(=O)c2cc(C(C)(C)C)nn2Cc2ccccc2)cc1	none (no result: ROMK primary, Insulin prom inh, Insulin prom up)
COc1ccc(S(=O)(=O)CC2(O)CCN(C(=O)CC(C)C)CC2)cc1	none
Cc1cccc(COCC(Cc2ccccc2)N2CCN(C(=O)c3cccc(Cl)c3)CCC2=O)c1 (stereo not given)	ROMK primary -2.9 | ROMK retest 0.054
O=C(c1cccc2ccccc12)N1CCN(c2ccc([N+](=O)[O-])c(N3CCOCC3)c2)CC1	none (no result: ROMK primary, Insulin prom inh) | ROMK retest inactive
CCN(CC)C(=S)Oc1ccc(Cl)cc1Cl	none (no result: ROMK primary, Insulin prom inh)
N#Cc1cccc(N=c2ssnc2Cl)c1	ROMK primary -3.9 | ROMK retest 0.065
C=CCn1c(N)c(C(=O)NCC2CCCO2)c2nc3ccccc3nc21 (stereo not given)	none (no result: ROMK primary, Insulin prom inh) | ROMK retest 0.066
C/C(=N/NC(=O)CN1CCN(S(=O)(=O)c2ccc(Br)cc2)CC1)c1ccco1	none (no result: ROMK primary, HSV augment, Insulin prom inh)
O=C(CN(C1CCCCC1)S(=O)(=O)c1ccc(F)cc1)Nc1ccc2c(c1)OCO2	ROMK primary -3.3 | ROMK retest 0.064
O=C(NCCCN1CCOCC1)C(C(=O)NCCCN1CCOCC1)c1ncc(C(F)(F)F)cc1Cl	none (no result: Insulin prom inh)
CCOC(=O)c1csc(COc2ccc(OC)cc2)n1	none (no result: Insulin prom inh)
CN1C(=O)c2ccccc2C(C(=O)O)C1c1cccc(Cl)c1 (stereo not given)	ROMK primary 1.57 | ROMK retest inactive
N#Cc1c(Nc2ccc(Cl)cc2)s[nH]c1=O	ROMK primary -12 (no result: Insulin prom inh) | ROMK retest 0.0651
CC(C)(C)n1nnnc1C(c1cccc(C#N)c1)N1CCCc2ccccc21 (stereo not given)	ROMK primary -3.96 | ROMK retest 0.0646
Cc1cc(C(=O)N/N=C/C=C/c2cccc([N+](=O)[O-])c2)n[nH]1	none (no result: Insulin prom inh)
Cc1ccccc1C1CC(c2cccs2)Nc2nnnn21 (stereo not given)	none (no result: Insulin prom inh)
Cc1sc(NC(=O)c2ccccc2)c(C(c2ccc(Cl)cc2)N2CCN(CCO)CC2)c1C (stereo not given)	ROMK primary -2.4 | ROMK retest inactive
O=C1N=C(N2CCOCC2)S/C1=C\c1ccncc1	none (no result: ROMK primary, Insulin prom inh)
CC(=O)NN1C(=O)/C(=C/c2ccc(Br)o2)SC1=S	none (no result: ROMK primary, Insulin prom up)
Cc1oc(-c2ccc3ccccc3c2)nc1CN(C)C(C)c1ccncn1 (stereo not given)	none (no result: ROMK primary)
CCOC(=O)c1sc2nc(C)nc(N3CCN(c4ncccn4)CC3)c2c1C	none (no result: Insulin prom inh)
COc1ccc(OC)c(NC(=O)C2CCN(Cc3cnn(-c4ccccc4)c3-n3cccc3)CC2)c1	none
CSc1nn2cc(CCN3CCOCC3)c(-c3ccc(F)cc3)nc2c1C#N	none
O=C(Nc1cccnc1)c1ccc(S(=O)(=O)N2CCCCCC2)cc1	none
Cn1c(=NC(=O)COc2ccccc2)sc2ccccc21	none
COc1ccc(NC(=O)c2cc3cccc(OC)c3oc2=Nc2ccc(C(=O)O)cc2)cc1OC	ROMK primary -4.4 (no result: Insulin prom inh) | ROMK retest 0.054
CCNc1nc(-c2ccc(OC(F)F)cc2)c(C)s1	ROMK primary -4.5 (no result: Insulin prom inh) | ROMK retest 0.062
COc1ccccc1N1CCN(C2CCN(C(=O)COc3cccc(C)c3)CC2)CC1	none
COc1ccc(S(=O)(=O)Nc2ccc(-n3cccc3)cc2)cc1	none (no result: Insulin prom inh)
O=C1c2cccc3c([N+](=O)[O-])ccc(c23)C(=O)N1c1ccc(Cl)cn1	ROMK primary -3.72 (no result: HSV augment, Insulin prom inh) | ROMK retest 0.0476
CCCSc1nnc(CSc2nc(C)cc(C)n2)n1C	none (no result: ROMK primary, Insulin prom inh)
Cc1cccc(C(=O)Nc2cccc(Br)c2)c1[N+](=O)[O-]	none (no result: Insulin prom inh)
CCCOc1cc(C)c(S(=O)(=O)NC2CC(C)(C)NC(C)(C)C2)cc1C	ROMK primary -4.4 | ROMK retest 0.062
